Results filed as inconclusive are left out. Unmarked numbers belong to inactive results. Calls of active or inactive are those of the source. Calls come from the whole dose curve; as a rule, active = well fitted cell-killing curve with a large enough effect in the repeat runs; inconclusive = weak or mixed curves, or effect the other way; inactive = flat fitted curve, though single readings scatter.
test: cAMP Responsive Elements (CRE) small molecule antagonists, cell-based qHTS assay: qHTS cell viability counter screen (AID 2060913); settings: CRE-bla HEK293T viability, CellTiter-Glo luminescence, 5 h; series mostly up to 92.4 µM; viability change, negative = cytotoxic: at the top concentration; note: nearly all actives have a fitted effect of over 40% in size
Source text: U.S. Tox21 Program National Center for Advancing Translational Sciences [NCATS] Division of Preclinical Innovation [DPI] U.S. Environmental Protection Agency [EPA] National Institutes of Environmental Health Sciences [NIEHS] National Toxicology Program [NTP] U.S. Food and Drug Administration [FDA] Tox21 Assay Overview: CREB (cyclic-AMP Responsive Element Binding Protein) is a cellular transcription factor. It binds to certain DNA sequences called cAMP Responsive Elements (CRE) and regulates the transcription of the genes. […] This cell line can be used to find agonists/antagonists of the cyclic AMP signaling pathway. The activation of the report gene under culture conditions can be detected by fluorescence intensity. This cell line has been used to screen the Tox21 10K compound library to identify agonists that induce oxidative stress. The cytotoxicity of the Tox21 compound library against the CRE-bla cell line was tested in parallel by measuring the cell viability using CellTiter-Glo assay (Promega, Madison, WI) in the same wells.
Tox21 Assay Protocol Summary: CRE-bla Hek 293T cells were suspended in assay medium (DMEM containing 10% dialyzed FBS, 0.1 mM NEAA, 1 mM sodium pyruvate and 25 mM HEPES) and dispensed at 2,000 cells/4 uL /well into 1536-well black wall/clear bottom plates using a Multidrop Combi (ThermoFisher Scientific, Waltham, MA) dispenser. After the assay plates were incubated at 37 C/5% CO2 for 18 hrs, 23 nL of compounds dissolved in DMSO, positive controls or DMSO only was transferred to the assay plate by a pintool workstation (Kalypsys, San Diego, CA), followed by addition of 1 uL of 1.25uM NKH477 (0.25 uM as final concentration) in assay medium using a Flying Reagent Dispenser (Aurora Discovery, San Diego, CA). The plates were incubated at 37 C and 5% CO2 for 3 hrs. Then 1 uL of LiveBLAzer B/G FRET substrate (Invitrogen, Carlsbad, CA) was added to each well using Bioraptr Flying Reagent Dispenser (FRD, Aurora Discovery, San Diego, CA). The plates were incubated at room temperature for 2 h, then fluorescence intensities were measured using an Envision plate reader (PerkinElmer, Shelton, CT) at Excitation 405nm, Emission 460nm and 530nm. The % activity was determined from the ratio of 460nm/530nm. For cell viability readout that measures cytotoxicity, 4 uL /well of CellTiter-Glo reagent was added into the assay plates using Bioraptr FRD. After 30 min incubation at room temperature, the luminescence intensity in the assay plates was measured using a ViewLux (PerkinElmer, Shelton, CT) plate reader.
% is set by controls: 0 for no effect and ±100 for the full control effect.

| SMILES | viability change, negative = cytotoxic | Potency |
| --- | --- | --- |
| Clc1ccccc1N1CCNCC1 | 5.9% [at 42.5 µM] | – |
| Nc1ccc2ccccc2c1 | – | inactive |
| CCC(C)(CC)c1cc(NC(=O)c2c(OC)cccc2OC)on1 | – | inactive |
| Nc1c(Br)cc(Br)c2c1C(=O)c1ccccc1C2=O | 10% [at 18.9 µM] | – |
| CCSC(=O)N1CCCCCC1 | – | inactive |
| CC(Cc1ccccc1)NCc1ccccc1Cl (stereo not given) | -3.12% [at 42.5 µM] | – |
| CNC(=O)Oc1cccc(N=CN(C)C)c1 | -1.38% | – |
| CCCCCCC(=O)CCCCCC/C=C/C[C@@H](O)[C@H](O)[C@@](N)(CO)C(=O)O | 2.93% [at 18.9 µM] | – |
| CC1(C)C(C=C(Cl)Cl)C1C(=O)OC(C#N)c1ccc(F)c(Oc2ccccc2)c1 (stereo not given) | -13.8% | – |
| O=C(CCCN1CCC2(CC1)C(=O)NCN2c1ccccc1)c1ccc(F)cc1 | -0.91% [at 42.5 µM] | – |
| Nc1cc(Cl)cc(Cl)c1 | – | inactive |
| C[C@]12CC[C@H]3[C@@H](CC=C4C[C@@H](O)CC[C@@]43C)[C@@H]1CC[C@@H]2O | 2.47% [at 42.5 µM] | – |
| CS(=O)(=O)c1ccc(C(=O)C2C(=O)CCCC2=O)c([N+](=O)[O-])c1 | 2.04% | – |
| COc1ccc2[nH]cc(CCN(C(C)C)C(C)C)c2c1 | -1.33% | – |
| CNC(=O)Oc1cccc(C(C)C)c1 | 6.02% | – |
| CCN(CC)C(=S)S | – | inactive |
| C=CC[C@]1(O)CC[C@H]2[C@@H]3CCC4=CC(=O)CCC4=C3C=C[C@@]21C | -0.352% [at 42.5 µM] | – |
| CCOC(=O)c1ncn2c1CN(C)C(=O)c1c(I)cccc1-2 | -2.46% [at 42.5 µM] | – |
| C=CCSSCC=C | -1.72% | – |
| N#Cc1cc([N+](=O)[O-])ccc1N | 5.69% | – |

| SMILES | viability change, negative = cytotoxic | Potency |
| --- | --- | --- |
| CCCCCCCC(=O)Cl | -5.75% | – |
| COP(=O)(OC)Oc1ccc([N+](=O)[O-])cc1 | -18.6% | – |
| O=C(Cl)c1ccccc1 | 7% | – |
| CCOC(=S)S | – | inactive |
| c1ccc2nc(N3CCNCC3)ccc2c1 | 6.84% [at 42.5 µM] | – |
| C[C@H](CN1CCOCC1)C(C(=O)N1CCCC1)(c1ccccc1)c1ccccc1 | -8.28% | – |
| Clc1cccc(N2CCNCC2)c1 | 2.79% [at 42.5 µM] | – |
| Brc1c(Br)c(Br)c(Oc2c(Br)c(Br)c(Br)c(Br)c2Br)c(Br)c1Br | -10% [at 18.9 µM] | – |
| CN(C)c1ccccc1 | – | inactive |
| CNC(=O)Oc1cccc2ccccc12 | – | inactive |
| C=CC(=C)C | 2.04% | – |
| CC1=C(C(=O)Nc2ccccc2)SCCO1 | – | inactive |
| CCC(C)Br (stereo not given) | 0.473% | – |
| CC(=O)CN(CC(C)=O)N=O | 7.64% | – |
| Nc1ccc(-c2ccc(N)cc2)cc1 | – | inactive |
| OCCCl | -0.0769% | – |
| CCC(CC)Nc1c([N+](=O)[O-])cc(C)c(C)c1[N+](=O)[O-] | – | inactive |
| Cc1ccc(N)c(N)c1 | – | inactive |
| CC(C)OC(=S)S | -7.35% | – |
| CC[C@H]1C[C@H]2[C@@H]3CCC4=CC(=O)CC[C@@H]4[C@H]3CC[C@]2(C)[C@H]1O | -3.45% [at 42.5 µM] | – |

— PubChem BioAssay (Tox21)
